Source: publication PMC7862700, “An all-to-all approach to the identification of sequence-specific readers for epigenetic DNA modifications on cytosine”

Experiments:
Assay in all cases: DAPPL (digital affinity profiling via proximity ligation, sequencing); 10 mM Tris-HCl pH 7.5, 50 mM NaCl, 1 mM DTT, 4% glycerol, room temperature, 30 min; GST-TFs on glutathione beads, 16-mer random dsDNA library, 0.1% formaldehyde crosslink after washing; high values mean tight binding
FLI1 = target: T1, FLI1 (Homo sapiens, UniProt Q01543 1-452); conditions: protein: recombinant; tags: N-terminal GST; dsDNA, one strand shown
T1 sequence: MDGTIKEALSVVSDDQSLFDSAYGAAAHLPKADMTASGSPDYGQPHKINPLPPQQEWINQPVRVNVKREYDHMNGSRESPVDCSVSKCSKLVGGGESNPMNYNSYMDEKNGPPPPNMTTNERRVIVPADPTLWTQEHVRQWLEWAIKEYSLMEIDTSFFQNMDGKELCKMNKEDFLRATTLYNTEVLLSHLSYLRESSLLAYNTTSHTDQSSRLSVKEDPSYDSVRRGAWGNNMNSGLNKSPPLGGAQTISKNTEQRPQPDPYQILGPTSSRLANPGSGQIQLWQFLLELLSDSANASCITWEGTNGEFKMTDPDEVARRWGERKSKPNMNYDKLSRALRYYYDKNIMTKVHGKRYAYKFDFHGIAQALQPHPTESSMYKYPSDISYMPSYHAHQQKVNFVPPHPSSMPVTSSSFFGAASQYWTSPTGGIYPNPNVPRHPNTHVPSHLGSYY
Outline: (§1)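 Binding signal is defined as a hexamer's read frequency for one factor over its frequency for the tag-only sample. To obtain reads, GST-fused human transcription factors were expressed in yeast, captured on glutathione beads, barcoded with DNA and pooled with that sample. Pools met 200 nmole of a 16-mer random double-stranded DNA library in Tris/NaCl/DTT/glycerol buffer for 30 min at room temperature before washing, 0.1% formaldehyde crosslinking, proximity ligation (BsaI/T4 ligase, 1 h, 37 °C), PCR and Illumina NextSeq500 sequencing.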

ELK1 = target: T2, ELK1 (Homo sapiens, UniProt P19419 1-428); conditions: protein: recombinant; tags: N-terminal GST; dsDNA, one strand shown
T2 sequence: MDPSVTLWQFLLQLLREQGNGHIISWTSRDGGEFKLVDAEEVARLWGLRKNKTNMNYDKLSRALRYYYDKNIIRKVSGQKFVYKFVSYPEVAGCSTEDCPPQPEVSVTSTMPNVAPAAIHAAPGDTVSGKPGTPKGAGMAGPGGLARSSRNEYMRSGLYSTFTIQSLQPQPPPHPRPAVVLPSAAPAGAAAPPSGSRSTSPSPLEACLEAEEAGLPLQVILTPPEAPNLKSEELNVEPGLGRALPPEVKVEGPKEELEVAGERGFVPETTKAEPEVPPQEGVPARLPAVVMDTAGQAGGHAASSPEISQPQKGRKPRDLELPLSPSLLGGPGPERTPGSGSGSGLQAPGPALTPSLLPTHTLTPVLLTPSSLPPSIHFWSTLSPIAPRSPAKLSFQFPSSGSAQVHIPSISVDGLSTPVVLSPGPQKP
Outline: as §1

GABPA = target: T3, GABPA (Homo sapiens, UniProt Q06546 1-454); conditions: protein: recombinant; tags: N-terminal GST; dsDNA, one strand shown
T3 sequence: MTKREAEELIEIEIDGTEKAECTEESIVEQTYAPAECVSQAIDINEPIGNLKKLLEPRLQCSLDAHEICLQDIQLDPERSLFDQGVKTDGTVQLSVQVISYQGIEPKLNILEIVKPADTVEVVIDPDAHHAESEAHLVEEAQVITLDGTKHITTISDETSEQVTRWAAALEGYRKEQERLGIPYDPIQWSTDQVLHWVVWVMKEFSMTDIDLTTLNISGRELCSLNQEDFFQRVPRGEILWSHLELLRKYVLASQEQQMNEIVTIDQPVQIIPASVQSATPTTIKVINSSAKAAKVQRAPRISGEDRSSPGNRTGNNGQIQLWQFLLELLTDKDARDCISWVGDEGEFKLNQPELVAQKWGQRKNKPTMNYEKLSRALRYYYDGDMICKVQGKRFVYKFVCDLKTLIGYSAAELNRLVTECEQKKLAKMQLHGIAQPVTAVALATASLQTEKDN
Outline: as §1

ERG = target: T4, ERG (Homo sapiens, UniProt P11308 1-479); conditions: protein: recombinant; tags: N-terminal GST; dsDNA, one strand shown
T4 sequence: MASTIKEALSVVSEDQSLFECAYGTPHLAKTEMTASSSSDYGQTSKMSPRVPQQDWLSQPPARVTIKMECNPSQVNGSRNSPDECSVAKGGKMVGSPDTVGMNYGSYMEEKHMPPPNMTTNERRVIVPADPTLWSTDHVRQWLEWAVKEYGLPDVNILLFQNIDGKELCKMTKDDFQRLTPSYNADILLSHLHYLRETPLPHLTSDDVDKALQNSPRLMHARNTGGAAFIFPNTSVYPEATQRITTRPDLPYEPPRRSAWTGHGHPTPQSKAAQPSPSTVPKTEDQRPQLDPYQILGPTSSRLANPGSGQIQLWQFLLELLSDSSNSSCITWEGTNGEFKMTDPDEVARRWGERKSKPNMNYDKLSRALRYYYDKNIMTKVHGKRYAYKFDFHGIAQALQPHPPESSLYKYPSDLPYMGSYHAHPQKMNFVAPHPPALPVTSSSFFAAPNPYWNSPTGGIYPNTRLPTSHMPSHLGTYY
Outline: as §1

ELF1 = ELF1 (Homo sapiens, UniProt P32519 1-619); conditions: protein: recombinant; tags: N-terminal GST; dsDNA, one strand shown
Outline: as §1

EHF = target: T5, EHF (Homo sapiens, UniProt Q9NZC4 1-300); conditions: protein: recombinant; tags: N-terminal GST; dsDNA, one strand shown
T5 sequence: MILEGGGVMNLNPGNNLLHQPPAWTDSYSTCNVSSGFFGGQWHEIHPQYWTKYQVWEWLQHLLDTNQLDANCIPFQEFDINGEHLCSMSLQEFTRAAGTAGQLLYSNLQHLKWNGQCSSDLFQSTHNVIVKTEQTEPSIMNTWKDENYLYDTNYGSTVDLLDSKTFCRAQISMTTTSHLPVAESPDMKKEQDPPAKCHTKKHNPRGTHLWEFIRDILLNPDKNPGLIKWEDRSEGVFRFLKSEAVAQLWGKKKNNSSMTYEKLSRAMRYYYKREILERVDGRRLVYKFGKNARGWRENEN
Outline: as §1

SPI1 = SPI1 (Homo sapiens, UniProt P17947 1-270); conditions: protein: recombinant; tags: N-terminal GST; dsDNA, one strand shown
Outline: as §1

SPIB = SPIB (Homo sapiens, UniProt Q01892 1-262); conditions: protein: recombinant; tags: N-terminal GST; dsDNA, one strand shown
Outline: as §1

ELK3 = target: T6, ELK3 (Homo sapiens, UniProt P41970 1-407); conditions: protein: recombinant; tags: N-terminal GST; dsDNA, one strand shown
T6 sequence: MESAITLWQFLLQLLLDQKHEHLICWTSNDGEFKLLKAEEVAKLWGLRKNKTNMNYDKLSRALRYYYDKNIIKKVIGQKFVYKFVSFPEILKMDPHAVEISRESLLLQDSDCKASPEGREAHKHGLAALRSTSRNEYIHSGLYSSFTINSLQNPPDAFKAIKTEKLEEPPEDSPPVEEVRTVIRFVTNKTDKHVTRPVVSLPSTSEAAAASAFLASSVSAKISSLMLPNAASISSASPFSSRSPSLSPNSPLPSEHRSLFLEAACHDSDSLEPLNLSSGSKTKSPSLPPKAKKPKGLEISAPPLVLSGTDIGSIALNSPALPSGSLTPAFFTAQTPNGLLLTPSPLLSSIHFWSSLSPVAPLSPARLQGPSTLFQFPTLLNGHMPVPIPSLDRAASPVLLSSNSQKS
Outline: as §1

FEV = target: T7, FEV (Homo sapiens, UniProt Q99581 1-238); conditions: protein: recombinant; tags: N-terminal GST; dsDNA, one strand shown
T7 sequence: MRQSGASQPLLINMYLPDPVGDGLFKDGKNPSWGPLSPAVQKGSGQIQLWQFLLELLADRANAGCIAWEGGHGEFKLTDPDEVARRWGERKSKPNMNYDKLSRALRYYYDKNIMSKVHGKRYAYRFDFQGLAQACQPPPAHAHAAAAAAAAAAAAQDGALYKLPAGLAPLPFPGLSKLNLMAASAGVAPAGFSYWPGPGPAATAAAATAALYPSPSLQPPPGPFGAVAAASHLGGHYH
Outline: as §1

ETV5 = ETV5 (Homo sapiens, UniProt P41161 1-510); conditions: protein: recombinant; tags: N-terminal GST; dsDNA, one strand shown
Outline: as §1

HSF1 = HSF1 (Homo sapiens, UniProt Q00613 1-529); conditions: protein: recombinant; tags: N-terminal GST; chain copies: 3; dsDNA, one strand shown
Outline: as §1

SPIC = target: T8, SPIC (Homo sapiens, UniProt Q8N5J4 1-248); conditions: protein: recombinant; tags: N-terminal GST; dsDNA, one strand shown
T8 sequence: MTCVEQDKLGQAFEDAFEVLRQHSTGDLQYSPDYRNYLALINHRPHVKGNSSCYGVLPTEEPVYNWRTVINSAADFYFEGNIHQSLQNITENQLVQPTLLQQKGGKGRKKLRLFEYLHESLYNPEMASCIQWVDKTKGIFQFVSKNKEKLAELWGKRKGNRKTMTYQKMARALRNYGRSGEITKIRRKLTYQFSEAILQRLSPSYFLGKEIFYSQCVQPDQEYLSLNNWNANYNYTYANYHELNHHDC
Outline: as §1

ELF4 = ELF4 (Homo sapiens, UniProt Q99607 1-663); conditions: protein: recombinant; tags: N-terminal GST; dsDNA, one strand shown
Outline: as §1

ELK4 = target: T9, ELK4 (Homo sapiens, UniProt P28324-2 1-405); conditions: protein: recombinant; tags: N-terminal GST; dsDNA, one strand shown
T9 sequence: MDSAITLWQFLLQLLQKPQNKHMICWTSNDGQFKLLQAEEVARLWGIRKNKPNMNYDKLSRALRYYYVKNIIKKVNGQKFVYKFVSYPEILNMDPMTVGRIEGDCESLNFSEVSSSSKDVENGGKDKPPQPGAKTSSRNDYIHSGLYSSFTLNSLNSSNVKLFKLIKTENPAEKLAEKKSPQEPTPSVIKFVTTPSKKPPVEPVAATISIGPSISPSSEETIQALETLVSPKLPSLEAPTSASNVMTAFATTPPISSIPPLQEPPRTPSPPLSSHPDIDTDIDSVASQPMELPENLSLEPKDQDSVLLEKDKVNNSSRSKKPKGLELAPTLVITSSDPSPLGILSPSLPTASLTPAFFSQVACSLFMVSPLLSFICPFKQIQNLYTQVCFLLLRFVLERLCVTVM
Outline: as §1

ELF3 = target: T10, ELF3 (Homo sapiens, UniProt P78545 1-371); conditions: protein: recombinant; tags: N-terminal GST; dsDNA, one strand shown
T10 sequence: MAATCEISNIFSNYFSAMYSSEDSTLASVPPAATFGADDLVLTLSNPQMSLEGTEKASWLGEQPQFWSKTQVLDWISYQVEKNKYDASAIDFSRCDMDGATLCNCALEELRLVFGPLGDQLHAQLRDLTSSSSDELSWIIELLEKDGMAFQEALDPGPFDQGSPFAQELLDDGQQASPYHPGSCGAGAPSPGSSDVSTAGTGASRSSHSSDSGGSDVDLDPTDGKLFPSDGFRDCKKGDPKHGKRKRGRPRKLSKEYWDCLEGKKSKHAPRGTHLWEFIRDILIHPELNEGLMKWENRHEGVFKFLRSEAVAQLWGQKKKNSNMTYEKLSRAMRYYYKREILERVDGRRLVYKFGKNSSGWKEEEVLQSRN
Outline: as §1

CRX = CRX (Homo sapiens, UniProt O43186 1-299); conditions: protein: recombinant; tags: N-terminal GST; dsDNA, one strand shown
Outline: as §1

ETV1 = ETV1 (Homo sapiens, UniProt P50549 1-477); conditions: protein: recombinant; tags: N-terminal GST; dsDNA, one strand shown
Outline: as §1

Sequence of ELF1 (P32519 whole entry): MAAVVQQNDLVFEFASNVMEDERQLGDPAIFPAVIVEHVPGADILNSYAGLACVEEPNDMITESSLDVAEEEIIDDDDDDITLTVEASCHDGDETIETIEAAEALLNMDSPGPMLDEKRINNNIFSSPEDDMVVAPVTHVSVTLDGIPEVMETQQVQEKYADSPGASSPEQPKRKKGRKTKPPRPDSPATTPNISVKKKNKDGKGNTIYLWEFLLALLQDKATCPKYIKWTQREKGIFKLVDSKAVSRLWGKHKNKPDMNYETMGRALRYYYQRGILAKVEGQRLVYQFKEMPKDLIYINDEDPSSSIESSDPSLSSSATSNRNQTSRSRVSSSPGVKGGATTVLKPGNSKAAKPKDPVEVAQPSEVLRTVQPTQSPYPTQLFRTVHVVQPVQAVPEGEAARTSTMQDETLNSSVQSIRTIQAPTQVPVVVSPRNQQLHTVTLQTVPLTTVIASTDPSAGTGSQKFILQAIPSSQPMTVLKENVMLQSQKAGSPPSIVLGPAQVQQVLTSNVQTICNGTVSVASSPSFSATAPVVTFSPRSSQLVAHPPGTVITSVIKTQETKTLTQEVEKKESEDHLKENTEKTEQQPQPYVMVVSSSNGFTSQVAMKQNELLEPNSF
Sequence of ETV1 (P50549 whole entry): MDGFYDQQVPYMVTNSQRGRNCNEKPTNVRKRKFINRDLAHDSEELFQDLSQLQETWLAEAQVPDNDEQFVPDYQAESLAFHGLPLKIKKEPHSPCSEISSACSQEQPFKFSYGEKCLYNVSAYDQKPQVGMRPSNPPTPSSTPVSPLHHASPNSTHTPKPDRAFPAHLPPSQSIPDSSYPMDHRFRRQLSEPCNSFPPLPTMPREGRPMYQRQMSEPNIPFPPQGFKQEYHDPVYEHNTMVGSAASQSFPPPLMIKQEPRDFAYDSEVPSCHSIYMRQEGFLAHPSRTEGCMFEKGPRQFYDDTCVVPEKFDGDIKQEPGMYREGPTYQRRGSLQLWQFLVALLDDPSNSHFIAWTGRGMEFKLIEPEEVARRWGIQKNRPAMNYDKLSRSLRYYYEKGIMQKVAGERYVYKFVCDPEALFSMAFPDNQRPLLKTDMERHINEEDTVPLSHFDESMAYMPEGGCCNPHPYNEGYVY
Sequence of ETV5 (P41161 whole entry): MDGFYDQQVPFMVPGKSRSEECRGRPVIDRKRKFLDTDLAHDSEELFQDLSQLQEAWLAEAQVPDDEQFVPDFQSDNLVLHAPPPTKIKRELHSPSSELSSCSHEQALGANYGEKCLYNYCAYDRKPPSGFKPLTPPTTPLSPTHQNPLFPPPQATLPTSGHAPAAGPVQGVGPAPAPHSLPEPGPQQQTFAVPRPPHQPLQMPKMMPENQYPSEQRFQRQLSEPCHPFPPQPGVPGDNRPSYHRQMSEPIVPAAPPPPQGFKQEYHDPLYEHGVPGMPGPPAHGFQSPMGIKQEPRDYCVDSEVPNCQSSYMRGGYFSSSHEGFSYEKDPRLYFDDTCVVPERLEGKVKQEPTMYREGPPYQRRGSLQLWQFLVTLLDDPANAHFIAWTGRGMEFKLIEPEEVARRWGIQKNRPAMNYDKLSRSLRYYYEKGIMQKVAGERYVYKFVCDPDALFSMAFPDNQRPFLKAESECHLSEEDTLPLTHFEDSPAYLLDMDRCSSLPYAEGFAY
Sequence of ELF4 (Q99607 whole entry): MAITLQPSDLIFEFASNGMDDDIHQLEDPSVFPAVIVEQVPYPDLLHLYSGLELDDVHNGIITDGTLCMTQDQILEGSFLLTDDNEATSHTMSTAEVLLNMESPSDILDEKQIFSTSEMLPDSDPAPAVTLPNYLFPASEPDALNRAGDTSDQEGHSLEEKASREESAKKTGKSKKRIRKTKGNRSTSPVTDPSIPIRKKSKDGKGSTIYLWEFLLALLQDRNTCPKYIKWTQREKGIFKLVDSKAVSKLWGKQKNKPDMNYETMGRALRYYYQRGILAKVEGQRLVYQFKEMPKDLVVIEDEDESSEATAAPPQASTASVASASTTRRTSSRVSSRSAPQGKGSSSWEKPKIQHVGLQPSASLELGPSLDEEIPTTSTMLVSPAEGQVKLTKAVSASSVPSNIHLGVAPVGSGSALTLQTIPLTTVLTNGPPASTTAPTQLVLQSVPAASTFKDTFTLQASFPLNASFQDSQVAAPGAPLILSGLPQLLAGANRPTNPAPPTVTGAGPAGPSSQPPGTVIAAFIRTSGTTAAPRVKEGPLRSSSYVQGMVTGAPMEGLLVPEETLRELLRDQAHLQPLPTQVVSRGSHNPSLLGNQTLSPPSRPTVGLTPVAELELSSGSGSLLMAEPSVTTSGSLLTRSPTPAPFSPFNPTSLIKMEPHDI
Sequence of SPIB (Q01892 whole entry): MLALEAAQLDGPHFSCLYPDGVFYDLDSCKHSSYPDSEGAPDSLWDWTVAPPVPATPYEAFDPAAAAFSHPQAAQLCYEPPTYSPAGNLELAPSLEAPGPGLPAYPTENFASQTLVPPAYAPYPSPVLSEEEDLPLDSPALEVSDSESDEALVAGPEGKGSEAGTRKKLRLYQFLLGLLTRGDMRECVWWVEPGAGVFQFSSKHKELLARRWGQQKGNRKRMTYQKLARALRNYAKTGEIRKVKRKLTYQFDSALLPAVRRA
Sequence of CRX (O43186 whole entry): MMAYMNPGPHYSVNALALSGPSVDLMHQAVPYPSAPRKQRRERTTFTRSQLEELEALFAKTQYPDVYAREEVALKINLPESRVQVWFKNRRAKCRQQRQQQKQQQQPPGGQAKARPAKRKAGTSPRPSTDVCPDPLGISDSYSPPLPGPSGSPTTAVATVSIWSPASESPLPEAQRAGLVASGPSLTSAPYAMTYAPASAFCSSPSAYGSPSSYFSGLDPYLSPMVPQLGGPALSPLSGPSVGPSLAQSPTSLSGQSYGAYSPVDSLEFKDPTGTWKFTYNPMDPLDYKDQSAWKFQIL
Sequence of HSF1 (Q00613 whole entry): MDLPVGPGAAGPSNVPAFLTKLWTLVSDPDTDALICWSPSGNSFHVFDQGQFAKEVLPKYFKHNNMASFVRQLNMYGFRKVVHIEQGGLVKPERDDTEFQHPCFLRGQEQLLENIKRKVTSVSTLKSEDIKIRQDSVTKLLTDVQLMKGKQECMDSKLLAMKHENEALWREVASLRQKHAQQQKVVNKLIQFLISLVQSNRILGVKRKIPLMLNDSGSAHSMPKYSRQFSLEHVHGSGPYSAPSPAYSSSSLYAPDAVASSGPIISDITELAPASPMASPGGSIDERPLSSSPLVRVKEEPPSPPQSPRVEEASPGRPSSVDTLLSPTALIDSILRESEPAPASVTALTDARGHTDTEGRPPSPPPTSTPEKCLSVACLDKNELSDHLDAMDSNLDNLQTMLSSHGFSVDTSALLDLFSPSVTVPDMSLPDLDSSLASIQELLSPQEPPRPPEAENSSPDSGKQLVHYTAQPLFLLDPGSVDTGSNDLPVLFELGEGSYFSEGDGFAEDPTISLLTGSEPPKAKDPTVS

Row | Sequence | binding signal (FLI1) | binding signal (ELK1) | binding signal (GABPA) | binding signal (ERG) | binding signal (ELF1) | binding signal (EHF) | binding signal (SPI1) | binding signal (SPIB) | binding signal (ELK3) | binding signal (FEV) | binding signal (ETV5) | binding signal (HSF1) | binding signal (SPIC) | binding signal (ELF4) | binding signal (ELK4) | binding signal (ELF3) | binding signal (CRX) | binding signal (ETV1)
1 | AAGCGC | 1.2 fold enrichment (6-mer frequency, TF over GST control) | 1.11 fold enrichment (6-mer frequency, TF over GST control) | 1.12 fold enrichment (6-mer frequency, TF over GST control) | 1.13 fold enrichment (6-mer frequency, TF over GST control) | 1.15 fold enrichment (6-mer frequency, TF over GST control) | 1.19 fold enrichment (6-mer frequency, TF over GST control) | 1.07 fold enrichment (6-mer frequency, TF over GST control) | 1.23 fold enrichment (6-mer frequency, TF over GST control) | 1.19 fold enrichment (6-mer frequency, TF over GST control) | 1.14 fold enrichment (6-mer frequency, TF over GST control) | 1.09 fold enrichment (6-mer frequency, TF over GST control) | 1.08 fold enrichment (6-mer frequency, TF over GST control) | 1.14 fold enrichment (6-mer frequency, TF over GST control) | 1.12 fold enrichment (6-mer frequency, TF over GST control) | 1.2 fold enrichment (6-mer frequency, TF over GST control) | 1.16 fold enrichment (6-mer frequency, TF over GST control) | 1.27 fold enrichment (6-mer frequency, TF over GST control) | 1.09 fold enrichment (6-mer frequency, TF over GST control)
2 | GGTACT | 1.25 fold enrichment (6-mer frequency, TF over GST control) | 1.21 fold enrichment (6-mer frequency, TF over GST control) | 1.31 fold enrichment (6-mer frequency, TF over GST control) | 1.24 fold enrichment (6-mer frequency, TF over GST control) | 1.32 fold enrichment (6-mer frequency, TF over GST control) | 1.25 fold enrichment (6-mer frequency, TF over GST control) | 1.19 fold enrichment (6-mer frequency, TF over GST control) | 1.15 fold enrichment (6-mer frequency, TF over GST control) | 1.35 fold enrichment (6-mer frequency, TF over GST control) | 1.28 fold enrichment (6-mer frequency, TF over GST control) | 1.39 fold enrichment (6-mer frequency, TF over GST control) | 1.05 fold enrichment (6-mer frequency, TF over GST control) | 1.24 fold enrichment (6-mer frequency, TF over GST control) | 1.24 fold enrichment (6-mer frequency, TF over GST control) | 1.19 fold enrichment (6-mer frequency, TF over GST control) | 1.03 fold enrichment (6-mer frequency, TF over GST control) | 1.05 fold enrichment (6-mer frequency, TF over GST control) | 1.26 fold enrichment (6-mer frequency, TF over GST control)
